This is an account of results in PubChem BioAssay (EPA / NIEHS).

A short description of experiment [1]: APR_HepG2_CellCycleArrest_24hr: Apredica 24-hour HepG2 Assay for Cell Cycle Arrest (AID 2282905).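 Also: cell cycle arrest scored as ratio of 2N to 4N nuclear DNA content.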 To be noted: imaging, actives raise or lower the signal. An outline of the steps:
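Compounds at 0.39–200 uM (0.5% DMSO) for 24 h, then fixed and Hoechst 33342 stained. Cell-cycle analysis of nuclear DNA content by high-content imaging, fitted bidirectionally versus DMSO.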

Experiment [2] is described as follows: APR_HepG2_NuclearSize_24hr: Apredica 24-hour HepG2 Assay for Nuclear Size (AID 2282907). To be noted: high-content imaging, actives raise or lower the signal. An outline of the steps: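 HepG2 cells exposed 24 h to compounds at 0.39–200 uM (0.5% DMSO), fixed, Hoechst 33342 stained and imaged at 20x; nuclear diameter measured by automated image analysis, fitted bidirectionally against DMSO controls.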

Experiment [3] is described as follows: APR_HepG2_CellLoss_24hr: Apredica 24-hour HepG2 Assay for Cell Loss (AID 2282908).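 As to AC50: fit in both directions so a hit may be cell loss or gain.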 The note with it: high-content imaging. In a few lines:
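HepG2 cells exposed 24 hr to 0.39–200 uM compound in duplicate at 0.5% v/v final DMSO. Cells fixed in 3.7% formaldehyde and Hoechst 33342-stained. Cell number came from nuclear imaging at 20x. Bidirectional fit versus DMSO.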

Experiment [4] can be described thus: APR_HepG2_MicrotubuleCSK_24hr: Apredica 24-hour HepG2 Assay for Microtubule CSK Stabilty (AID 2282909). To be noted: HepG2 microtubule cytoskeleton imaging, actives raise or lower the signal. In a few lines:
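HepG2 cells were treated 24 hr with compound at 0.39–200 uM in duplicate (0.5% DMSO final), then fixed and permeabilized. Alpha-tubulin immunofluorescence was imaged by high-content microscopy, with bidirectional fitting against DMSO and taxol as positive control.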

A short description of experiment [5]: APR_HepG2_MitoticArrest_24hr: Apredica 24-hour HepG2 Assay for Mitotic Arrest (AID 2282910). The note with it: high-content imaging, actives raise or lower the signal. An outline of the steps:
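Compounds are dosed onto HepG2 cells across ten concentrations up to 200 uM for 24 hr. Cells are then fixed in 3.7% formaldehyde, permeabilised, and labelled for phospho-histone H3 and nuclei; images are scored by cell cycle analysis and fitted bidirectionally relative to DMSO.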

A short description of experiment [6]: APR_HepG2_MitoMembPot_24hr: Apredica 24-hour HepG2 Assay for Mitochondrial Membrane Potential (AID 2282911). To be noted: imaging, actives raise or lower the signal. In a few lines: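 HepG2, 24 hr dosing, 10 concentrations 0.39–200 uM, 0.5% DMSO final. Live-cell MitoTracker Red CMXRos 250 nM 30 min, then 3.7% formaldehyde fix. HCS fluorescence imaging, 20x; bidirectional fit vs DMSO baseline.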

Experiment [7] can be described thus: APR_HepG2_MitoMass_24hr: Apredica 24-hour HepG2 Assay for Mitochondrial Mass (AID 2282912). The note with it: high-content imaging, actives raise or lower the signal. An outline of the steps: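 HepG2 cells exposed 24 hr to 0.39–200 uM compound, 0.5% v/v DMSO, in duplicate. Stained before fixation with 250 nM MitoTracker Red CMXRos for 30 min, then imaged at 20x with Hoechst nuclei. Fitted in both directions against DMSO.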

Experiment [8] in a line: APR_HepG2_p53Act_24hr: Apredica 24-hour HepG2 Assay for p53 Activation (AID 2282913).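 Also: p53 protein immunofluorescence averaged per cell in HepG2 with Hoechst nuclei.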 To be noted: high-content imaging, actives raise or lower the signal. In a few lines: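 Read-out: Cy5 immunofluorescence for p53 in fixed, permeabilized HepG2, imaged by HCS with Hoechst-defined nuclei. Dosing was 24 hr at 0.39–200 uM in 0.5% DMSO. Curves were fitted bidirectionally relative to DMSO.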

Experiment [9] in a line: APR_HepG2_CellCycleArrest_72hr: Apredica 72-hour HepG2 Assay for Cell Cycle Arrest (AID 2282914). The note with it: high-content imaging, actives raise or lower the signal. In a few lines:
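HepG2, 72 hr exposure, 10-point 0.39–200 uM, duplicate, 0.5% DMSO final. Fix 3.7% formaldehyde 30 min RT, Triton X-100 0.5%, Hoechst 33342 2 ug/mL. ArrayScan 20x, six fields/well; DNA content per nucleus; bidirectional fit vs DMSO.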

A short description of experiment [10]: APR_HepG2_CellLoss_72hr: Apredica 72-hour HepG2 Assay for Cell Loss (AID 2282915). The note with it: high-content imaging. An outline of the steps:
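Cell number comes from Hoechst 33342-labelled nuclei, imaged at 20x after 3.7% formaldehyde fixation. Dosing was 0.39–200 uM, ten concentrations in duplicate, 0.5% DMSO final, for 72 h. Bidirectional fit relative to DMSO baseline.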

A short description of experiment [11]: APR_HepG2_P-H2AX_72hr: Apredica 72-hour HepG2 Assay for H2AX Phosphorylation (AID 2282916).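 Also: phospho-histone H2A.x immunostain intensity per cell marking DNA damage.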 To be noted: imaging, actives raise or lower the signal. In a few lines: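 HepG2 cells treated 72 h at 0.39–200 uM, 0.5% DMSO final, duplicates. Formaldehyde-fixed, Triton-permeabilised, immunostained for phospho-H2A.x with Hoechst; fluorescence imaged at 20x, bidirectional fit versus DMSO.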

Experiment [12] is described as follows: APR_HepG2_MitoMembPot_72hr: Apredica 72-hour HepG2 Assay for Mitochondrial Membrane Potential (AID 2282917). To be noted: imaging, actives raise or lower the signal. An outline of the steps: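 Membrane potential read by MitoTracker Red CMXRos (250 nM, 30 min, pre-fixation) fluorescence imaging of HepG2 after 72 hr exposure. Ten concentrations, 0.39–200 uM, duplicate wells, 0.5% DMSO; fitted in both directions against DMSO baseline.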

A short description of experiment [13]: APR_HepG2_MitoticArrest_72hr: Apredica 72-hour HepG2 Assay for Mitotic Arrest (AID 2282918). To be noted: high-content imaging, actives raise or lower the signal. An outline of the steps:
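HepG2, 72 hr exposure, 0.39–200 uM in duplicate, 0.5% v/v DMSO final. Formaldehyde-fixed, Triton-permeabilized, anti-phospho-histone H3/FITC plus Hoechst. ArrayScan imaging at 20x; curves fit bidirectionally against DMSO baseline.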

Experiment [14] in a line: APR_HepG2_P-H2AX_24hr: Apredica 24-hour HepG2 Assay for H2AX Phosphorylation (AID 2282920). To be noted: high-content imaging, actives raise or lower the signal. In a few lines: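 HCS fluorescence imaging of phospho-H2A.x immunostain (with Hoechst 33342 nuclear counterstain) in HepG2 after 24 hr compound exposure; 10 concentrations, 0.39–200 uM, duplicate wells, 0.5% v/v DMSO. Gain or loss of signal fitted relative to DMSO baseline.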

Experiment [15] in a line: APR_HepG2_StressKinase_72hr: Apredica 72-hour HepG2 Assay for Stress Kinase (AID 2282921). The note with it: HepG2 stress kinase (phospho-c-Jun) imaging, actives raise or lower the signal. In a few lines:
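HepG2 cells treated 72 hr with 0.39–200 uM compound, 0.5% v/v DMSO, duplicate wells. After formaldehyde fixation and Triton permeabilization, stained with anti-phospho-c-Jun (1:500) and Cy3 secondary, imaged at 20x. Fitted in both directions against DMSO.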

Experiment [16] is described as follows: APR_HepG2_StressKinase_24hr: Apredica 24-hour HepG2 Assay for Stress Kinase (AID 2282922). The note with it: HepG2 stress kinase (phospho-c-Jun) imaging, actives raise or lower the signal. An outline of the steps:
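HepG2, 24 hr dosing, 0.39–200 uM in duplicate, 0.5% DMSO; formaldehyde fix (3.7%), 0.5% Triton X-100; anti-phospho-c-Jun + Cy3 secondary, Hoechst counterstain; ArrayScan imaging; bidirectional curve fit vs DMSO baseline.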

Experiment [17] in a line: APR_HepG2_p53Act_72hr: Apredica 72-hour HepG2 Assay for p53 Activation (AID 2282923).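 Also: average cellular p53 protein immunofluorescence intensity in HepG2 cells.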 The note with it: high-content imaging, actives raise or lower the signal. In a few lines:
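HepG2 cells exposed 72 h to 0.39–200 uM in 0.5% DMSO, duplicates. Fixed, permeabilized cells immunostained for p53 (Cy5) with Hoechst; imaged at 20x, fluorescence analyzed bidirectionally against DMSO.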

The nature of experiment [18]: APR_HepG2_MitoMass_72hr: Apredica 72-hour HepG2 Assay for Mitochondrial Mass (AID 2282924).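 Also: MitoTracker Red CMXRos stain intensity per cell imaged as mitochondrial mass.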 To be noted: high-content imaging, actives raise or lower the signal. An outline of the steps: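 HepG2, 72 hr cmpd, 10 conc 0.39–200 uM in dup, DMSO 0.5% v/v. MitoTracker Red CMXRos 250 nM 30 min pre-fix; formaldehyde 3.7% fix 30 min RT. HCS imaging, gain/loss fit vs DMSO.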

Experiment [19] in a line: APR_HepG2_NuclearSize_72hr: Apredica 72-hour HepG2 Assay for Nuclear Size (AID 2282925). The note with it: high-content imaging, actives raise or lower the signal. In a few lines:
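HepG2; cpd 0.39–200 uM, 10 conc, duplicate; 72 h; DMSO 0.5% v/v; fix 3.7% formaldehyde 30 min RT; Triton permeabilization; Hoechst 2 ug/mL; HCS imaging 20x; nuclear diameter; gain/loss fit vs DMSO.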

A short description of experiment [20]: APR_HepG2_MicrotubuleCSK_72hr: Apredica 72-hour HepG2 Assay for Microtubule CSK Stabilty (AID 2282919). To be noted: HepG2 microtubule cytoskeleton, high-content imaging, actives raise or lower the signal. In a few lines:
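Read-out is tubulin fluorescence intensity from high-content imaging of HepG2 cells, with nuclei identified by Hoechst 33342. Treatment lasts 72 h at 0.39–200 uM, and curves are fitted bidirectionally against the DMSO negative control.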

The structures appear in SMILES notation. The source made the active and inactive calls. The calls were made as follows: active = hit-call score of the fitted dose curve at least 0.9, where 1 is the maximum; inactive = score below 0.9.

For `CO[C@@H]1[C@H](OC(=O)NC(=O)CCl)CC[C@]2(CO2)[C@H]1[C@@]1(C)O[C@@H]1CC=C(C)C`, the outcome in experiment [1], in experiment [2], in [3], in [4], in experiment [5] and in experiment [6] was inactive. In addition, the call in experiment [7], in experiment [8], in experiment [9], in experiment [10], in [11] and in experiment [12] was inactive. Also, the call in [13], in experiment [14], in [15], in experiment [16], in experiment [17] and in [18] was inactive. The compound was classed as inactive in experiment [19].

In the case of `N#CC(Br)(Br)C(N)=O`, the outcome in [1], in [2], in experiment [3], in experiment [4], in experiment [5] and in experiment [6] was inactive. Also, the compound was called inactive in experiment [7], in experiment [8], in experiment [10], in [11], in [12] and in experiment [13]. Besides, the result in experiment [20], in experiment [14], in experiment [15], in experiment [16], in experiment [17] and in experiment [18] was inactive. In addition, the outcome in [19] was inactive.

For `COC(=O)Nc1nc2ccccc2[nH]1`, the half-maximal activity concentration (AC50) in [1] was 15.4 µM (active); in [3], 7.04 µM (active); in [5], 3.45 µM (active); in experiment [8], 3.13 µM (active); in experiment [9] it was 13.4 µM (active); in [10], 5.59 µM (active). The AC50 is 5.9 µM (active) in [11]; 5.54 µM (active) in [14]; 6.75 µM (active) in [15]; 36.3 µM (active) in experiment [16]; 2.8 µM (active) in experiment [17]; 5.43 µM (active) in [18]. For the same compound, the AC50 in [19] was 9.08 µM (active). In addition, the result in experiment [2], in experiment [4], in experiment [6], in experiment [7], in experiment [12] and in [13] was inactive.

For the compound `C1=Cc2cccc3cccc1c23`, the result in experiment [1], in [2], in experiment [3], in [4], in experiment [5] and in experiment [6] was inactive. For the same compound, the compound was classed as inactive in [7], in [8], in experiment [10], in [11], in [12] and in experiment [13]. For the same compound, the compound was classed as inactive in [14], in experiment [15], in experiment [16], in [17], in [18] and in [19].

As for `N#CC(Br)Br`, the outcome in [1], in [2], in experiment [6], in [9], in [12] and in experiment [20] was inactive. For the same compound, the outcome in experiment [15], in experiment [16], in experiment [18] and in [19] was inactive. For the same compound, the AC50 in experiment [3] is 115 µM (active); in [4], 169 µM (active); in [5] it was 45.4 µM (active); in experiment [7] it was 86.6 µM (active); in [10] it was 96.9 µM (active); in experiment [11], 96.9 µM (active). In addition, the values for the AC50 in experiment [13] and in experiment [14] were 73.6 µM (active) and 88.8 µM (active), respectively.

With `CCNS(=O)(=O)C(F)(F)C(F)(F)C(F)(F)C(F)(F)C(F)(F)C(F)(F)C(F)(F)C(F)(F)F`, the AC50 is 25.2 µM (active) in experiment [1]; 38.9 µM (active) in [3]; 56 µM (active) in experiment [4]; 46.3 µM (active) in [5]; 103 µM (active) in experiment [6]; 81.5 µM (active) in experiment [10]. Besides, the AC50 in experiment [11] is 100 µM (active); in experiment [12], 91.2 µM (active); in [13] it was 72.5 µM (active); in [20], 77.6 µM (active); in [14] it was 68.5 µM (active); in experiment [15] it was 112 µM (active). Further, the AC50 in experiment [19] is 105 µM (active). In addition, the call in experiment [2], in [7], in experiment [16] and in [18] was inactive.

As for `Nc1ccc(Cc2ccc(N)cc2)cc1`, the compound was called inactive in experiment [1], in [2], in [3], in experiment [4], in experiment [5] and in experiment [6]. Also, the compound was called inactive in experiment [7], in experiment [8], in [10], in experiment [11], in experiment [12] and in experiment [13]. Further, the call in experiment [14], in [15], in experiment [16], in experiment [17], in [18] and in experiment [19] was inactive.

Broadly, the AC50 is the midpoint of the concentration-response curve, whichever way the signal moves.
